ATXN2 expr inh: inhibitors of ATXN2 expression; Potency, µM (top dose mostly 57 µM), without a hit: at the top dose activity change, negative = inhibition, most hits filed as inhibitors; 360,000 tested, 0.72% active; HEK-293 ATXN2-luciferase reporter, luminescence, 24 h; AID 1745845; note: % is set by controls: 0 for no effect and ±100 for the full control effect; nearly all actives have a fitted effect of over 55% in size
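ATXN2-luciferase reporter cells (luciferase flanked by upstream and downstream ATXN2 gene portions) were treated 24 h at 37 °C with compounds at up to 57 uM. SteadyGlo luminescence gave expression; GF-AFC fluorescence gave viability.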
KB-V1 MDR tox: kills drug-selected multidrug resistant KB-V1 cells; Potency, µM (highest dose often 46.1 µM), usual class: cytotoxic; AID 1347076; KB-V1 MDR cells viability, CellTiter-Glo, 72 h; 400,000 tested, 3.4% active; note: % is set by controls: 0 for no effect and ±100 for the full control effect; nearly all actives have a fitted effect of over 60% in size
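KB-V1 MDR subline cells in DMEM (phenol-red free, 10% FBS) exposed to compounds in qHTS concentration series for 72 h at 37 degrees C. Viability read by CellTiter-Glo luminescence; concentration-effect curves fitted after normalization and correction.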
HepG2 viability: counter-screen for TGF-b inhibitors: cytotoxicity in HepG2 cells; 410,000 tested, 0.76% active; AID 588856; HepG2 CAGA-GFP viability, ATP luminescence, 18 h; Potency, µM (highest dose often 46.1 µM), without a hit: at the top dose activity change, negative = cytotoxicity, usual class: cytotoxic
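CellTiter-Glo luminescence gave cytotoxicity after 18 hours at 37 degrees C. The cells were HepG2 CAGA-GFP in 1% FBS DMEM, stimulated with 500 pg/mL TGF-beta after compound addition. %Activity was normalised to no-cell wells (complete cell-killing) and DMSO (no toxicity), and curves were fitted and classified.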
TGFb SMAD3 inh: blocks TGF-b signaling; HepG2 CAGA-GFP TGF-b/SMAD3 reporter, GFP fluorescence, 18 h; TGF-beta stimulated, 500 pg/mL final; 410,000 tested, 1.2% active; Potency, µM (doses to about 46.1 µM), inactives show at the top dose activity, negative = inhibition, usual class: inhibitors; note: % is set by controls: 0 for no effect and ±100 for the full control effect; nearly all actives have a fitted effect of over 65% in size
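HEPG2 CAGA-GFP cells (1000/well, DMEM with 1% FBS) were pre-incubated 2 h at 37 degrees C, given compound by pin tool, then stimulated with TGF-beta at 500 pg/mL final for 18 h before per-cell GFP fluorescence imaging.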
KB-3-1 tox: KB-3-1 parental cell cytotoxicity | AID 1347075 | KB-3-1 viability, CellTiter-Glo ATP luminescence, 72 h | 400,000 tested, 1.4% active | Potency, µM (highest dose often 46.1 µM), usual class: cytotoxic; note: % is set by controls: 0 for no effect and ±100 for the full control effect; nearly all actives have a fitted effect of over 60% in size
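Multi-concentration cytotoxicity screen in KB-3-1 cells grown in DMEM lacking phenol red with 10% FBS. After 72 h at 37 °C with compound, ATP-dependent luminescence was recorded.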
ATXN viability: viability counter-screen for ATXN expression inhibitors; AID 651635; Potency, µM (doses to about 56.7 µM), actives largely listed as cytotoxic; S2 cells (HEK-293 line with an ATXN2-luciferase reporter) viability, CellTiter-Fluor protease fluorescence, 24 h; 400,000 tested, 0.49% active; note: nearly all actives have a fitted effect of over 40% in size
* hit, by the source's call; i = inactive; ? = inconclusive; / = no result given; [ ] = dose if it differs, or a comment. Hits are enriched below; roughly 5.9% of the tested compounds scored in any of these assays. Calls come from the whole dose curve; as a rule, active = well fitted curve in the direction sought with a large enough effect; inconclusive = small, poorly fitted or top-dose-only effect, or another doubt; inactive = no such curve, though single readings can be large; an effect the other way counts as inactive or inconclusive. Potency is the fitted concentration of half-maximal effect.

SMILES | ATXN2 expr inh | KB-V1 MDR tox | HepG2 viability | TGFb SMAD3 inh | KB-3-1 tox | ATXN viability
NC(=O)c1c(OCc2c(F)cc(Br)cc2F)nsc1NC(=O)NCCCCN1CCCC1 | 31µM* | / | / | / | / | /
COc1ccccc1OCC(=O)Nc1cc(Cl)ccc1N1CCCCC1 | -1% | 15µM* | -6% | 0% | i | i
Cc1cccc(NC(=O)CN(C)S(=O)(=O)c2ccc(Cl)cc2)n1 | -13% | 16µM* | -1% | -6% | i | i
COc1cc(/C=N/NC(=O)c2cccnc2)ccc1OS(=O)(=O)c1ccc(C)cc1 | / | i | 9% | 2% | i | i
O=S(=O)(Nc1nc2ccccc2nc1Cl)c1ccc(Br)cc1 | / | i | -46% | 13µM* | i | i
CCOC(=O)c1c(NC(C)=O)c2c3c(sc2n1Cc1nc(-c2ccc(Cl)cc2)oc1C)CCCC3 | / | / | -35% | / | / | /
CCN(CC1COc2ccccc2O1)C(=O)CN1C(=O)NC(C)(c2ccc(C)cc2)C1=O (stereo not given) | 11% | ? | -3% | -16% | i | i
Cc1onc(-c2ccccc2Cl)c1C(=O)Nc1cccc2cccnc12 | -9% | 12µM* | -21% | -20% | i | i
Cc1cc(C)n(-c2ccc(C(=O)NCC3Cc4cc(-c5cnccn5)ccc4O3)cc2)n1 (stereo not given) | / | / | / | / | / | i
c1ccc(-n2ncc3c(NCc4ccc5c(c4)OCO5)ncnc32)cc1 | 60% | 21µM* | -16% | 16% | i | i
COc1cccc(CNC(=O)c2oc3ccc4c(c3c2C)C(=O)CC(C)(C)O4)c1OC | / | / | -15% | / | / | /
O=C(Cn1nc2c(cc1=O)CCCC2)NCc1ccc(Cl)cc1 | / | / | -6% | ? | / | /
Cc1c(Cl)cccc1NC(=O)COC(=O)c1c2c(nc3ccccc13)CCN(Cc1ccccc1)C2 | -18% | 2.1µM* | -34% | ? | ? | i
CCOc1ccc(-c2nnn(CC(=O)NCc3ccccc3)n2)cc1 | -15% | ? | -22% | ? | 6.5µM* | i
CCc1ccc2nc(N3C(=O)C(O)=C(C(=O)c4ccco4)C3c3cccs3)sc2c1 (stereo not given) | 46% | 5.8µM* | -10% | -4% | ? | i
CCN(CC)S(=O)(=O)c1ccc(/C=C/C(=O)Nc2ccc(F)c(F)c2F)cc1 | -17% | ? | -22% | -24% | 4.6µM* | i
Cc1ccc2sc(N(Cc3cccnc3)C(=O)CCOc3ccccc3)nc2c1C | / | i | -34% | 0% | i | /
COCCCNC(=O)C1CCCN(S(C)(=O)=O)C1 (stereo not given) | -9% | i | 3.5µM* | 9% | ? | i
CCc1n[nH]c(=S)n1/N=C/c1c(O)ccc2ccccc12 | / | 5.8µM* | -3% | -3% | ? | i
O=C(CN1C(=O)c2ccccc2S1(=O)=O)c1ccc(OC(F)F)cc1 | 2µM* | i | 6% | 11% | i | i
Cc1cc(C)cc(Nc2ccc([N+](=O)[O-])nc2[N+](=O)[O-])c1 | -9% | i | 0% | -9% | i | i
COc1cccc(/C=c2\s/c(=C\C(=O)C(C)(C)C)[nH]c2=O)c1 | -7% | 15µM* | 26% | -5% | ? | ?
CC(=O)c1ccc(NC(=O)C(C)O/N=C(\N)c2ccccc2)cc1 (stereo not given) | -1% | 23µM* | -2% | -21% | i | i
Cc1ccc(Nc2nc(NCC3CC3)nc3ccsc23)c(C)c1 | ? | ? | -14% | ? | 21µM* | /
COc1cccc(/C=N/NC(=O)CNC(=O)COc2ccccc2)c1O | / | i | -4% | ? | i | ?
SMILES | ATXN2 expr inh | KB-V1 MDR tox | HepG2 viability | TGFb SMAD3 inh | KB-3-1 tox | ATXN viability
Cc1c(Cl)cccc1NC(=S)N=Nc1c(O)n(CN2CCOCC2)c2ccccc12 | ? | i | -27% | 5µM* | ? | ?
COc1cc2c(C#N)c(N3CCCC3)nc(N)c2c(N)n1 | 9% | ? | -25% | ? | i | i
CN(C(=O)COc1ccccc1C(=O)NCCOc1ccccc1)c1ccccc1 | ? | 8.2µM* | -25% | ? | 15µM* | ?
COC(=O)c1cccc(C(=O)NCc2nc(-c3ccccc3NC(C)=O)oc2C)c1 | / | / | / | / | / | i
Cc1ccc(NC(=O)CSc2nc3c(oc4ccccc43)c(=O)n2-c2ccc(F)cc2)c(C)c1 | 8% | i | -20% | ? | i | ?
CCc1nc2c(OCc3cccc(Cl)c3)cccn2c1N(C)C(=O)C1CC1 | 0% | i | -19% | 1% | i | i
O=C(COc1cccc2ccccc12)N1c2ccccc2CCc2ccccc21 | -27% | 16µM* | -3% | ? | ? | i
CCN(CC)S(=O)(=O)c1nnc(NC(=O)c2ccc(C(C)C)cc2)s1 | / | i | -35% | ? | i | /
COc1ccc(N(C)C(=O)c2ccc3nc(-c4ccccc4)c(-c4ccccc4)nc3c2)cc1 | -6% | 21µM* | 5% | -25% | ? | i
Cc1cc(C)c(S(=O)(=O)Nc2cc(SCC(=O)O)c(O)c3ccccc23)cc1C | ? | ? | -106% | ? | ? | /
CCn1cc(S(=O)(=O)c2cccc(Cl)c2)c(=O)c2cc(F)c(N3CCN(C)CC3)cc21 | / | / | -45% | -29% | / | /
NC(Cc1ccccc1)c1csc(Nc2nncc3ccccc23)n1 (stereo not given) | ? | 23µM* | -101% | 16µM* | ? | /
Cc1nn2c(=O)cc(COC(=O)c3cccc(NC(=O)c4ccc(C(C)(C)C)cc4)c3)nc2s1 | / | / | 0% | 5% | / | /
O=C1CCC2=C1C1(CCCC1)N=C(Nc1nc3ccccc3o1)N2 | / | i | / | / | i | /
CCOC(=O)c1[nH]c(C)c(CCC(=O)Nc2ccc(C(C)=O)cc2)c1C | 6% | ? | 3% | 8% | i | i
CCOC(=O)c1cccc(NC(=O)CSc2ncc3c(n2)-c2ccc(Cl)cc2N(Cc2ccccc2)S3(=O)=O)c1 | -43% | i | -8% | -21% | i | i
Cc1ccc(CN2CCSc3ccc(C(=O)Nc4cc(C)cc(C)c4)cc32)cc1 | 18% | i | -5% | -2% | i | i

Source: PubChem (National Center for Advancing Translational Sciences (NCATS))
